From PubChem BioAssay (NCI)
About 83,000 compounds went through this panel and 20% of them were active in at least one assay; those are over-represented in the sample as a whole.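 Percent growth is the endpoint: 0 to 100 indicates growth inhibition (40 means 60% inhibition), 0 means no net growth, and negative values indicate cell death.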 Unmarked numbers belong to inactive results. Active and inactive are the calls of the source. The calls were made as follows: active = growth percent below 10; inactive = the rest.

Assays:
Assay in all cases: NCI-60 one-dose screen, 48 h (100 = growth as untreated, 0 = no growth, -100 = all killed)
Conditions in all cases: 10 µM unless noted
NCI-H226 lung = test system: NCI-H226 lung
NCI-H322M lung = test system: NCI-H322M lung
HOP-62 NSCLC = test system: HOP-62 NSCLC
NCI-H460 lung = test system: NCI-H460 lung
HOP-92 NSCLC = test system: HOP-92 NSCLC
NCI-H522 lung = test system: NCI-H522 lung
A549/ATCC NSCLC = test system: A549/ATCC NSCLC
786-0 renal = test system: 786-0 renal
COLO 205 colon = test system: COLO 205 colon

SMILES	growth (NCI-H226 lung)	growth (NCI-H322M lung)	growth (HOP-62 NSCLC)	growth (NCI-H460 lung)	growth (HOP-92 NSCLC)	growth (NCI-H522 lung)	growth (A549/ATCC NSCLC)	growth (786-0 renal)	growth (COLO 205 colon)
COc1ccc2[nH]cc(-c3cc(N)n4nc(-c5cn(C)c6ccccc56)cc4n3)c2c1	-19.3% (active)	-97.2% (active)	-66.4% (active)	-1.01% (active)	-71% (active)	-75.9% (active)	-75.6% (active)	-87.6% (active)	-84.7% (active)
O=C(c1ccccc1)C(c1c[nH]c2ccccc12)c1c[nH]c2ccccc12	41.7%	96.5%	83.5%	29.8%	–	35.9%	70.2%	78.7%	58.5%
Nc1nc(-c2ccccc2)c(N=Nc2ccc(Cl)cc2[N+](=O)[O-])s1	77.4%	94.2%	90.9%	105%	68%	82.7%	95.3%	93.4%	101%
CC(=O)c1c(N)c(C#N)cn1-c1ccc(Cl)cc1Cl	80.6%	101%	94.6%	111%	98.6%	82.3%	95.8%	99.2%	105%
Cc1cccc(Nc2nc3ccccc3nc2/C=C/c2ccc(F)cc2)c1	95.2%	95.5%	99.7%	95.4%	84.5%	79.4%	91.2%	97.3%	106%
Cc1ccc(-c2nc(C#N)c(S(=O)(=O)N3CCN(S(=O)(=O)c4ccc(Cl)cc4)CC3)o2)cc1	87.6%	97.1%	63%	99.6%	94.6%	71.2%	94.3%	49.1%	124%
COc1ccc2[nH]cc(-c3nnc(N)nc3-c3cn(C)c4ncc(Br)cc34)c2c1	91.7%	77.9%	70.2%	83.1%	6.98% (active)	50.3%	84.3%	52.5%	102%
C=C1CCC2C3(C)COC(c4ccc(F)cc4)OC3CCC2(C)C1C/C=C1/C(=O)OCC1O (stereo not drawn)	-8.14% (active)	27%	-3.79% (active)	-39% (active)	-43.7% (active)	-80.7% (active)	9.65% (active)	-89.2% (active)	-50.6% (active)
CN1CCN(Cc2ccc(C(=O)Nc3cccc(C#Cc4cccc5[nH]nc(N)c45)c3)cc2C(F)(F)F)CC1	-84% (active)	-98.3% (active)	-90.1% (active)	-25.3% (active)	-87.7% (active)	-64.3% (active)	-88.8% (active)	-99.4% (active)	-87% (active)
CCOC(=O)C(N=Nc1ccc(S(=O)(=O)N=C(N)N)cc1)C(C)=O (stereo not drawn)	95.1%	107%	119%	109%	–	95.2%	107%	96.7%	106%
O=C(CSc1nc2ccccc2c(=O)[nH]1)NCCN1CCCCC1	95.7%	94.8%	106%	104%	101%	90.6%	100%	102%	99%
COc1ccc(NC(=O)[C@@H](N)Cc2ccccc2)cc1C(=O)Nc1cccc(C2CC(=O)c3c(cc(OC)c(OC)c3OC)O2)c1 (stereo partly drawn)	69.8%	79.3%	86.8%	54.7%	44.4%	39.6%	68.9%	72.2%	78.4%
COc1c(F)ccc(C(=O)Nc2ccc3nc(NC(=O)C4CCCN(S(=O)(=O)c5ccc(C#N)cc5)C4)sc3c2)c1F (stereo not drawn)	90.3%	101%	104%	96.8%	–	85.7%	91.6%	75.5%	96.9%
C#C[C@]1(O)CC[C@H]2[C@@H]3CC=C4c5sc(-c6ccc([N+](=O)[O-])cc6)nc5CC[C@]4(C)[C@H]3CC[C@@]21C	71.6%	25.5%	23.5%	-47.9% (active)	42.9%	-5.59% (active)	29.6%	18.3%	-70% (active)
N#Cc1c(-c2cccc(Cl)c2Cl)cc(-c2ccc3ccccc3c2)[nH]c1=O	19.6%	53.2%	34.4%	13.4%	-16.6% (active)	78.7%	25.1%	-65.1% (active)	116%
CCOC(=O)C1=C(N)N(c2ccccc2)C2=C(C(=O)CC(C)(C)C2)C1c1ccc(N2CCOCC2)cc1 (stereo not drawn)	89.8%	99.1%	102%	106%	87.7%	89.4%	103%	87.7%	108%
Cn1cc(-c2cc3nc(-c4c[nH]c5ccc(Br)cc45)cc(N)n3n2)c2ccccc21	-35% (active)	-48.8% (active)	-74.4% (active)	-52.9% (active)	-73.6% (active)	-68.9% (active)	-71.7% (active)	-89.6% (active)	-83.5% (active)
C#CCOc1ccc(/C=N/Nc2nc(-c3ccc(Cl)cc3)cs2)cc1OC	56.3%	89.3%	84.7%	68%	48.8%	47.5%	64.4%	69.2%	54.7%
COC(OC)C1=C(C)OC(N)=C(C#N)C12C(=O)Nc1ccccc12 (stereo not drawn)	90.2%	98.3%	111%	97.2%	118%	6.48% (active)	114%	113%	102%
O=C(c1ccccc1)c1ccc2nc(-c3cccc(Cl)c3)[nH]c2c1	105%	105%	107%	111%	111%	101%	104%	100%	116%
Brc1ccc(N/N=C/c2c[nH]c3ccc(Br)cc23)nc1	3.09% (active)	17.6%	-16.7% (active)	-75.3% (active)	–	-55.5% (active)	0.0958% (active)	-23.8% (active)	-89.1% (active)
O=C(c1ccccc1)c1ccc2nc(-c3ccc(F)cc3)[nH]c2c1	25.4%	97.2%	83.5%	51.4%	90.5%	-59.7% (active)	82.2%	39%	85.8%
Cc1ccc(Cc2cnc(NC(=O)c3ccc(/C=C4\SC(=S)N(C)C4=O)cc3)s2)cc1	52.5%	35.9%	46.4%	39.6%	48.4%	-22.8% (active)	43.2%	37.8%	24.4%
COc1cc2oc(-c3cccc(NC(=O)[C@H](CC(N)=O)NC(=O)OC(C)(C)C)c3)cc(=O)c2c(OC)c1OC	92.7%	101%	104%	89.1%	74.9%	73.7%	95%	88.2%	109%
CCCCSc1nc(Nc2ccc(S(N)(=O)=O)cc2)c(C#N)c(-c2ccc(Cl)cc2)n1	12.8%	73.8%	10.6%	7.9% (active)	–	63.8%	1.68% (active)	23%	55.2%
C#CCOc1ccc(/C=N/Nc2nc(-c3ccc(F)cc3)cs2)cc1OC	54.1%	83.1%	86.9%	77.4%	34.2%	46.9%	72.9%	84.4%	68.9%
O=C1N/C(=N\c2nccs2)S/C1=C\C=C/c1ccccc1	81.5%	30.4%	43%	26.4%	64%	19.8%	-81.1% (active)	31%	33.2%
